mHtt clearance: mutant huntingtin protein clearance; HeLa Exon1htt(103Q)mCFP, aggregate imaging; zero = plate's median compound well; actives 0.42% (n = 47,000); inhibition, % at 1.5 µM; AID 853;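 active = inhibition of aggregate fluorescence above about 70%, also judged a hit by eye on the cell image, limit read from the data, passing the limit was not always enough; inconclusive = no rule stated for this call; inactive = not judged a hit on image review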;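 note: cells exposed to compound for three days before fixation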
D1 mod: allosteric modulators of human D1 dopamine receptor; HEK293 D1, CRE-luciferase, dopamine EC30 potentiation; actives deviate in either direction; B-score at 10 µM; actives 5.9% (n = 58,000); AID 641;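 active = luminescence count or its row- and column-corrected plate score outside the 99.7% band of the plate's sample wells, on either side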
M1 agonist: agonists of M1 muscarinic receptor. CHO-M1 cells, Fluo-4 calcium fluorescence, agonist mode; active compounds read high. B-score at 10 µM. actives 3% (n = 64,000). AID 626;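 active = fluorescence rise, raw or as B-score row- and column-corrected plate score, outside the 99.7% band of its plate's samples, either direction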
WNV NS2B-NS3 inh: WNV NS2B-NS3 proteinase inhibition; P06935; WNV NS2B-NS3 protease, fluorogenic substrate Ex360/Em465; active compounds read low; z-score (no concentration beside the values); actives 0.18% (n = 65,000); in the data active = z-score below about -3
Target sequence (P06935 1371-1501 limits assumed): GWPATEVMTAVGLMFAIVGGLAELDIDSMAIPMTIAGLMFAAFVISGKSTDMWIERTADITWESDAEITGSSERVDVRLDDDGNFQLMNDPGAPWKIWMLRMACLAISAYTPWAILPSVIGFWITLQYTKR
Target sequence (P06935 1502-1679 limits assumed): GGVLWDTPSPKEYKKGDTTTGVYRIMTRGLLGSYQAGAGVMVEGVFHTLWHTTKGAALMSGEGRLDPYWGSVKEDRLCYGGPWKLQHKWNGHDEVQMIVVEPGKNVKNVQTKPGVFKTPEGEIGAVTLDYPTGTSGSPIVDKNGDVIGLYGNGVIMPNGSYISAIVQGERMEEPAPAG
M1 antagonist: M1 muscarinic receptor (rat) antagonism | actives 3.4% (n = 64,000) | P08482 | CHO-M1 cells, Fluo-4 calcium, ACh EC80 antagonist mode; active compounds read low | B-score at 10 µM;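 active = calcium fluorescence response, raw or row-and-column corrected B-score, differing from the plate sample mean either way at a set confidence level, mostly lower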
M1 agonist conf: rat M1 muscarinic agonism, confirmation; shares compounds with M1 agonist; CHO-M1 cells, Fluo-4 calcium fluorescence, agonist mode; actives lie on both sides; fluorescence change (max-min) at 10 µM; actives 19% (n = 1,700);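 active = fluorescence change differs from the solvent-only DMSO control mean at a set confidence level in both duplicate runs; inconclusive = differs from solvent-only control mean in just one of two runs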;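 note: an EC20 dose of acetylcholine follows compound addition during the same imaging run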
M4 agonist ctr: counter-screen for M1 agonists: activity at rat M4 receptor. shares compounds with M1 agonist. CHO M4/Gqi5 cells, Fluo-4 calcium fluorescence, agonist mode; actives lie on both sides. fluorescence change (max-min) at 10 µM. actives 9% (n = 1,700). AID 1741;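 active = fluorescence change differing from the plate's solvent-only control wells at 99.7% confidence in both duplicates, whether higher or lower; inconclusive = differs from solvent controls in only one of two duplicates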
Numbers stand for hits; - = inactive; ? = inconclusive; . = no result shown. In the library only some 8.9% were active in any assay of this set; here they are far more common.

SMILES	mHtt clearance	D1 mod	M1 agonist	WNV NS2B-NS3 inh	M1 antagonist	M1 agonist conf	M4 agonist ctr
Cc1cccc(S(=O)(=O)C(C#N)c2nc3ccccc3nc2N2CCCC2)c1 (stereo not given)	.	-	6	-	-	-	-
O=C(O)C1CCCCC1C(=O)NCCc1c[nH]c2ccccc12 (stereo not given)	-	-5.1	-	-	-	.	.
CN(CC(=O)N1CCc2ccccc21)S(=O)(=O)c1cccc2cccnc12	-	.	-	-	-	.	.
CS(=O)(=O)N1CCC(C(=O)Nc2ccc(OCc3ccccc3)cc2)CC1	-	-	-	-	-	.	.
Cc1ccc(C2C(C#N)=C(N)SC(N)=C2C#N)c(C)c1	.	-	11	-	-	-	-
N#CC(c1nc2ccccc2nc1N1CCCC1)S(=O)(=O)c1ccccc1 (stereo not given)	.	.	4	-	-	-	-
CCOc1ccc(NC(=O)c2cnccn2)cc1	-	.	.	.	.	.	.
CCOc1ccccc1COC(=O)c1cccc(-n2cnnn2)c1	-	10	-	-	-	.	.
Cn1c(=O)oc2cc(S(=O)(=O)N3CCC(N4CCCCC4)CC3)ccc21	.	-	-	-	-	.	.
CCC(Sc1nc(=O)cc(N)n1-c1ccccc1)C(=O)Nc1ccc(Cl)cn1 (stereo not given)	.	.	-	-	-	.	.
COc1ccc(OC)c(Nc2cc(C(=O)NCCCN3CCOCC3)c3ccccc3n2)c1	.	-	7.5	-	-	-26	-79
CN(C)CCNc1nc2c(c(=O)[nH]c(=O)n2C)n1CC(O)COc1ccc(Cl)cc1Cl (stereo not given)	-	-	4.2	-	-	-	-
COc1ccc(C2=CC(c3ccc(C)cc3)n3nnnc3N2)cc1 (stereo not given)	.	.	9.6	-	-	-	-
Cc1ccc(C)c(S(=O)(=O)c2c(N)n(/N=C/c3ccco3)c3nc4ccccc4nc23)c1	.	-	-	-	-	.	.
CCOC(=O)N1CCN(C(=O)c2ccc(OC)c(OC)c2)CC1	-	.	.	.	.	.	.
Cc1cccc(Cn2c(=O)n(CCCC(=O)NCc3ccco3)c(=O)c3ccccc32)c1	.	-	-	-	-	.	.
CCOc1cc(-n2cnnn2)c(OCC)cc1NC(=O)c1cc2ccc(N(CC)CC)cc2oc1=O	-	.	.	.	.	.	.
CCOC(=O)c1c(C)[nH]c(C=Nc2ccccc2)c1O	.	-	-2.2	-	-	-	-
NC(=O)C1CCN(C(=O)CN(c2cccc(C(F)(F)F)c2)S(=O)(=O)c2ccccc2)CC1	-	-2.26	-	-	-	.	.
CN(C)CCOc1ccccc1C(C)(C)C	-	.	.	.	.	.	.
Cc1ccc(CC2C(=O)N(CC(=O)O)C(=O)C2C)cc1 (stereo not given)	-	.	.	.	.	.	.
O=C1CC(c2ccncc2)c2cc3c(cc2N1)OCO3 (stereo not given)	-	-	2.4	-	-	-	?
COc1ccccc1N1CCN(C(=O)CCNS(=O)(=O)c2ccc(Br)s2)CC1	.	-	2.6	-	-	?	-
CCn1c(=Nc2ccc(N3CCOCC3)cc2)ccc2ccccc21	.	.	.	-	.	.	.
COc1ccc(F)cc1CN1CCN(c2cc(C)nc3c4c(C)cc(C)nc4nn23)CC1	-	-	3.5	-	-	?	-
SMILES	mHtt clearance	D1 mod	M1 agonist	WNV NS2B-NS3 inh	M1 antagonist	M1 agonist conf	M4 agonist ctr
COc1ccc(CCNC(=O)CSc2nnc(CNc3ccc(Cl)cc3)o2)cc1OC	-	-	-2.2	-	-	-	-
COCc1[nH]nc2c1C(c1ccc(OC)cc1)C(C#N)=C(N)O2 (stereo not given)	.	.	-	-	-	.	.
CCOC(=O)CC1=C(C(=O)OCC)C(c2ccc(C)o2)C(C#N)=C(N)O1 (stereo not given)	.	-	-	-	-	.	.
CCCc1nnc(NC(=O)CCC(=O)N2CCCCC2CC)s1 (stereo not given)	-	-	-	-	-	.	.
Cc1cccc(CSC2=NCCN2C(=O)c2ccc(Br)o2)c1	-	-	-	-	-	.	.
CSc1ccc(Cn2nnc(C(=O)Nc3ccc(C)c(C)c3)c2N)cc1	-	.	.	.	.	.	.
Nc1ccc(-c2nc3c(Cl)cc(N)cc3[nH]2)cc1	-	-2.6	-	-	-	.	.
COc1cccc(C(=O)OCc2ccccc2C#N)c1O	.	-	-2.2	-	-	-27	-79
O=C(O)[C@@H](c1ccccc1)N1Cc2ccccc2C1=O	.	-	3	-	-	?	-
COc1ccccc1C(=O)NC(=Nc1nc2ccccc2o1)NC(=O)c1ccccc1OC	-	.	6.4	-	-	?	-
CC(=O)Nc1ccccc1C(=O)N1CC2(C)CC1CC(C)(C)C2 (stereo not given)	.	.	-	-	-	.	.
COc1ccc(OC)c(C2C3CN(C(C)C)CC=C3C(C#N)=C(N)C2(C#N)C#N)c1 (stereo not given)	-	-	40	-	-	217	212
CCOC(=O)c1c(NC(=O)CSc2nnc(CNC(=O)c3ccco3)n2C)sc2c1CCC2	.	.	-	-	-	.	.
CC(=O)NC(CC(=O)NCC(c1ccco1)N(C)C)c1ccccc1 (stereo not given)	.	-	-	-	-	.	.
CCOC(=O)C(C)Sc1nnc(CNC(=O)c2ccc(OC)cc2)n1C1CCCCC1 (stereo not given)	-	-	3.3	-	-	?	?
CCn1nc(NC(=O)c2ccccn2)c2cc3cc(C)ccc3nc21	.	-	-	-	-	.	.
COC(=O)c1cc(OC)c(OC)cc1NC(=S)N1CCN(c2ccccc2)CC1	-	.	.	.	.	.	.
COc1ccc(CNC(=O)c2cc3c(C)nc4ccccc4c3o2)c(OC)c1	.	-	4.9	-	-	-	-
Cc1ccc(-c2nnn(CC(=O)N(Cc3cccs3)C(C(=O)NC(C)(C)C)c3ccc(C)o3)n2)o1 (stereo not given)	.	-	-	-	-	.	.
CC12CCC(C(=O)NCc3ccc4c(c3)OCO4)(OC1=O)C2(C)C (stereo not given)	71	-	.	-	.	.	.
CC1(C)Cc2nc3sc4c(N(CCO)CCO)ncnc4c3cc2CO1	-	.	2.8	-	-	?	-
COc1ccc(Cl)cc1CN1CCN(c2nc(C)cc(C)c2C#N)CC1	-	-	7.4	-	-	-	-
Cc1cnc(NC(=O)CSc2nnc(-c3cccs3)n2C)s1	.	-	-	-	-	.	.
Cc1cc(C)nc(/N=c2/ssnc2Cl)c1	-	-	6.3	-	-	-	?
O=C(O)c1ccccc1C(=O)N1CCN(c2ccccc2)CC1	.	.	-	-	-	.	.
O=C(CC(NS(=O)(=O)c1ccc(Cl)cc1)c1ccco1)NCc1ccco1 (stereo not given)	.	-	-2.9	-	-	?	-
COc1cccc(C2C=C(c3ccc(OC)cc3OC)Nc3nnnn32)c1 (stereo not given)	.	-	3.3	-	-	-	-
CCn1c(SCC(=O)c2cc(C)n(-c3ccc(C(=O)OC)cc3)c2C)nnc1-c1cccnc1	.	-	3.9	-	-	-20	?
Cc1nc2sccn2c1-c1nc(C2CC2)c(C(=O)c2ccc3c(c2)NC(=O)CO3)s1	.	-	-	-	-	.	.
